# Sm TGR block: S. mansoni TGR enzyme inhibition. Potency, µM (series often up to 114 µM), for inactives: top-dose activity change, negative = inhibition, most hits filed as inhibitors. purified TGR, DTNB reduction, TNB absorbance 405 nm. AID 485364. 360,000 compounds, 3% hits; note: potency is the fitted concentration of half-maximal effect; % is set by controls: 0 for no effect and ±100 for the full control effect; nearly all actives have a fitted effect of over 60% in size
#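 Kinetic colorimetric format: TGR-catalysed, NADPH-driven DTNB reduction monitored via TNB absorbance. Enzyme dispensed at 20 nM; compound exposure 15 min at room temperature before reaction start.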
# HCMV antiviral: blocks human cytomegalovirus replication. activity change, negative = inhibition, % at 57.5 µM. HFF cells, HCMV-luciferase reporter, 72 h; active compounds read low. 410,000 compounds, 4.5% hits; in the data active = activity change below about -60%; inconclusive = no clear call, values can overlap the other calls; inactive = above about -39%; note: % is set by controls: 0 for no effect and ±100 for the full control effect
#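 Screen run at 2 compound doses on HFFs infected with reporter HCMV, MOI 1 PFU/cell. Luciferase activity from cell lysates at 72 h post infection gave inhibition relative to buffer-only and Salinomycin wells.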
# Pf growth 48h: P. falciparum growth inhibition at 48 hours (one generation); Potency, µM (top dose mostly 28.7 µM), inactives show at the top dose activity change, negative = inhibition, usual class: inhibitors; 310,000 compounds, 5.9% hits; P. falciparum luciferase growth in erythrocytes, 48 h; note: potency is the fitted concentration of half-maximal effect; % is set by controls: 0 for no effect and ±100 for the full control effect
#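 Luminescence readout; reporter = integrated firefly luciferase in P. falciparum. RBC culture at 2% hematocrit, 0.1% parasitemia final, 37 C/5% CO2; decreased signal taken as growth inhibition.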
# SARS PLpro yeast: blocks SARS-CoV papain-like protease in a yeast assay | S. cerevisiae expressing SARS-CoV PLpro, growth rescue | Potency, µM (top dose mostly 32.9 µM), for inactives: at the top dose activity, positive = growth rescue, most hits filed as activators | 330,000 compounds, 0.19% hits; calls by dose curve; note: potency is the fitted concentration of half-maximal effect; 0% is about no effect; nearly all actives have a fitted effect of over 55% in size
# HCV inh: inhibitors of hepatitis C virus infection; Huh7.5.1 HCVcc-Cre infection, luciferase reporter, 44 h; Potency, µM (doses to about 41.8 µM), for the others: top-dose activity change, negative = inhibition, most hits filed as inhibitors; 340,000 compounds, 3.4% hits; AID 651820; note: potency is the fitted concentration of half-maximal effect; % is set by controls: 0 for no effect and ±100 for the full control effect
#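 HCVcc-Cre virus at an moi near 0.5 was added right after compound to cells cultured 4 h from seeding (1,000 cells/well). Luciferase activity was determined 44 h later, 15 min after substrate addition at RT.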
# Pf growth 96h: P. falciparum growth inhibition at 96 hours; P. falciparum luciferase reporter growth, 96 h; Potency, µM (highest dose often 28.7 µM), for inactives: at the top dose activity change, negative = inhibition, most hits filed as inhibitors; 320,000 compounds, 6.9% hits; note: potency is the fitted concentration of half-maximal effect; % is set by controls: 0 for no effect and ±100 for the full control effect
#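 Infected RBCs, 2% Hct / 0.05% parasitemia final; luciferase-reporter P. falciparum; cpd 96 h, 37 C, 5% CO2; luciferase detection reagent; luminescence.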
# * = called active by the depositor; ? = inconclusive; nt = not tested or not shown; [ ] = another dose, or the depositor's remark. Sampled rows, rich in hits. Any-hit rate of the full collection: about 15%. Unless noted, calls come from the whole dose curve; as a rule, active = well fitted curve in the direction sought with a large enough effect; inconclusive = small, poorly fitted or top-dose-only effect, or another doubt; inactive = no such curve, though single readings can be large; an effect the other way counts as inactive or inconclusive.
SMILES,Sm TGR block,HCMV antiviral,Pf growth 48h,SARS PLpro yeast,HCV inh,Pf growth 96h
CC(C)C(=O)N1CCC[C@@H]1c1noc2ccccc12,nt,-15,nt,nt,nt,nt
CCCOc1ccccc1C1C(C(=O)OC)=CN(C(C)C)C=C1C(=O)OC,7%,-19,13µM*,1%,-18%,nt
NC1=NC[C@@H](CC2CCCCC2)N1CCc1cc(C(F)(F)F)cc(C(F)(F)F)c1,nt,nt,nt,-1%,?,nt
CCN(CC)S(=O)(=O)c1ccc2c(c1)N(CC(=O)NCCCN1CCN(c3ccccc3F)CC1)C(=O)CO2,-28%,-12,nt,nt,nt,nt
CC(C)Cc1ccccc1S(N)(=O)=O,-7%,-38,10%,6%,8%,78%
COC(=O)C1CCN(C(c2ccccc2Cl)c2sc3nc(-c4ccco4)nn3c2O)CC1 (stereo not given),7%,10,nt,nt,nt,nt
Cc1ccc(S(=O)(=O)NCCCCCC(=O)N(C)C)cc1,11%,204,-11%,0%,15%,10µM*
CC1CC(C)CN(CCOc2ccc(Cl)cc2Cl)C1 (stereo not given),-4%,-16,10µM*,-4%,-28%,?
Nc1cc(=O)nc(SCC(=O)Nc2ccc(F)cc2)n1CCc1ccccc1,-2%,23,nt,nt,nt,nt
O=C(NCCc1ccccc1Cl)C1CCC(=O)N(CC2CCCCC2)C1 (stereo not given),5%,-36,-9%,-2%,8%,13µM*
O=[N+]([O-])c1ccc(N2CCN(S(=O)(=O)c3ccc(Cl)c(Cl)c3)CC2)cc1NCCN1CCOCC1,4%,18,?,22%,21%,6.6µM*
COc1ccc(NC(=O)Cc2coc3cc(C)c(C(C)C)cc23)cc1S(=O)(=O)N1CCOCC1,-31%,-67*,?,-14%,7.1µM*,?
COc1cc(/C=C/C(=O)OCC(=O)Nc2c(C)n(C)n(-c3ccccc3)c2=O)ccc1O,-19%,0,-6%,-7%,6%,1%
CC(/C=C1\SC(=S)N(c2ccc(C(=O)O)cc2)C1=O)=C\c1ccccc1,-19%,-23,4.7µM*,-1%,23%,?
O=C(N/N=C/c1ccc(F)cc1)c1sccc1OCc1ccc(F)cc1,13%,?,-28%,?,?,?
O=C(CNC(=O)c1ccccc1F)N/N=C\C=C\c1ccccc1,22µM*,-13,17%,?,2%,-29%
O=c1c(-c2ccc(Br)cc2)coc2c(CN3CCOCC3)c(O)ccc12,-17%,0,2.6µM*,-5%,?,?
COc1ccccc1NC(=O)Cn1c(=O)c(CNc2ccc(C)cc2)cc2cc3c(cc21)OCCO3,1%,24,nt,nt,nt,nt
Cc1cc2oc(C(=O)N(Cc3ccccc3)C3CCS(=O)(=O)C3)cc(=O)c2cc1C (stereo not given),7%,2,nt,nt,nt,nt
Cc1c(NC(=O)C(C)Oc2ncnc3ccccc23)c(=O)n(-c2ccccc2)n1C (stereo not given),-3%,-21,9%,8%,8%,18%
COC(=O)c1ccc2nc(-c3ccc(C)cc3)c(Cc3ccccc3)n2c1,nt,44,nt,nt,nt,nt
COC(=O)c1ccc(/C=C2\Oc3ccccc3NC2=O)cc1,0%,48,101%,0%,3%,?
COc1ccc(C(CNC(=O)CNC(=O)c2cccc(Cl)c2)N2CCCC2)cc1 (stereo not given),-4%,-39,-11%,-3%,13%,?
CCN1CCN(C(=O)CN(c2ccc(F)cc2)S(=O)(=O)c2ccc(OC)c(OC)c2)CC1,3%,?,-21%,3%,-23%,6.6µM*
Cc1ccc(CNC(=O)c2cc3c(s2)-c2ccccc2SC3)cc1,7%,?,nt,nt,nt,nt
SMILES,Sm TGR block,HCMV antiviral,Pf growth 48h,SARS PLpro yeast,HCV inh,Pf growth 96h
COC(=O)/C=C/C(=O)N1CCN(c2ccccc2)CC1,-8%,6,-5%,-11%,3%,?
CC1CCN(c2ccc3nnc(CCC(=O)N4CCCCC4)n3n2)CC1,0%,?,-1%,9%,10%,?
CCOC(=O)C(C)Oc1cccc2c(=O)n(CC(=O)NCc3ccccc3)ccc12 (stereo not given),-3%,-89*,-9%,2%,-28%,-9%
O=C(CN1CC(=O)Nc2ccccc21)Nc1ccc(F)c(F)c1,32µM*,-28,39%,0%,1%,?
CCn1c(O)c(N=NC(=O)c2cccnc2)c2cc(Br)ccc21,3%,-26,10µM*,1%,?,?
COc1ccc(S(=O)(=O)N2CCN(C(=O)CSC(=S)N3CCCC3)CC2)cc1,2%,-19,?,6%,19%,?
CC(C)(C)NCc1cc(Cl)ccc1OCc1cccs1,-1%,-28,?,23%,?,9.3µM*
Cc1ccc(-c2nc(CN(CC3CCC3)CC3CCCO3)c(C)o2)s1 (stereo not given),56µM*,?,?,-2%,?,1%
N/C(=N\c1nc(CSc2ccc(Cl)cc2)cc(=O)[nH]1)Nc1ccccc1C(F)(F)F,nt,-29,13µM*,0%,6%,?
CCOC(=O)C1CCN(C(=O)c2c(C)oc3c2C(=O)c2ccccc2C3=O)CC1,-25%,-2,0.41µM*,9%,-13%,0.29µM*
N=c1n(CCO)c2ccccc2n1CCOc1ccc(F)cc1,-6%,-5,nt,nt,nt,nt
Cc1cc(C)c(NC(=O)CN2C(=O)CCSc3ccc(S(=O)(=O)N4CCCC4)cc32)c(C)c1,-1%,?,nt,nt,nt,nt
S=C(NCCc1ccccc1)Nc1cccc2cnccc12,-20%,-95*,-2%,-2%,?,4%
Nc1[nH]c(C(=O)c2ccccc2)c(-c2ccncc2)c1C(=O)NCCc1c[nH]c2ccccc12,nt,-2,nt,nt,nt,nt
CCCn1c(CN2CCN(C(=O)c3ccco3)CC2)nc2cc(S(=O)(=O)N(C)C)ccc21,28µM*,1,10µM*,2%,-19%,9.3µM*
Cc1ccc(-n2nc3c(=O)n(C(C)C(=O)NCc4ccc(Cl)cc4)nc(C)c3c2C)cc1 (stereo not given),4%,-68*,?,-1%,22µM*,1.7µM*
S=C(NCCCN1CCOCC1)N(Cc1ccccc1)Cc1ccccc1,1%,11,-3%,0%,-21%,12%
O=C(CCC(=O)N1CCN(c2cccc(Cl)c2)CC1)N1CCN(c2ccccc2)CC1,1%,-36,?,-2%,?,?
COc1ccccc1C(=O)c1c(N)c(-c2nc(-c3ccccc3)cs2)c2ccccn12,-1%,-11,nt,nt,nt,nt
S=c1[nH]cnc2scc(-c3ccc(Br)cc3)c12,-1%,-87*,?,?,?,?
COc1cccc(C(=O)Nc2cc(S(=O)(=O)N3CCOCC3)ccc2N2CCOCC2)c1,nt,12,nt,nt,-13%,nt
